# Screens: PubChem, Broad Institute
# In the library only some 2.3% were active in any assay of this set; here they are far more common.
# Rtt109 Vps75 – inhibitors of C. albicans Rtt109/Vps75 HAT, primary screen, biochemical, ThioGlo CoA-SH fluorescence, plate reader; Histone acetyltransferase RTT109 (Candida albicans (strain SC5314 / ATCC MYA-2876)), …; purified Rtt109/Vps75, 4 h; inhibition, % at 34.9 µM; actives 0.16% (n = 330,000);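 active means inhibition of at least 50% in every replicate; inconclusive means best replicate reaches 50% inhibition but some replicates fall short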
# SIRT5 inh – SIRT5 desuccinylase inhibitors, primary screen, biochemical, fluorescence imaging, single point, set 5; Purified SirT5, succinyl-peptide AMC, trypsin-coupled fluorescence; inhibition, % at 15 µM; actives 1.1% (n = 330,000); AID 652115, 2013; in the data active means inhibition above about 15%; inconclusive means no clear call, values can overlap the other calls
# ERp5 block – inhibitors of ERp5-driven insulin aggregation, primary screen, biochemical, turbidity, absorbance 650 nm, single point | Protein disulfide-isomerase A6 (Homo sapiens), Q15084 | 90 min | inhibition, % at 9.99 µM | actives 0.05% (n = 350,000);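 active means mean replicate inhibition above about 25%, with every replicate also reaching it, limit read from the data, passing the limit was not always enough; inconclusive means only one of those two criteria met; inactive means neither criterion met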
# DENV2 CPE rescue – inhibitors of DENV2 cytopathic effect, primary screen, cell-based, plate reader, single concentration. DENV2-infected cells, cytopathic effect rescue. CPE inhibition, % at 9.99 µM. actives 1.7% (n = 350,000). AID 651640, 2012; in the data active means CPE inhibition above about 20%, passing the limit was not always enough; inconclusive means no clear call, values can overlap the other calls; tested in BHK-21 cells;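 further: 0% = median of neutral control wells and 100% = median of positive control wells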
# PDI inh – inhibitors of human PDI, primary screen, biochemical, turbidity, single point, plate reader. Protein disulfide-isomerase (Homo sapiens), P07237. PDI insulin aggregation turbidity, A650, 90 min. inhibition, % at 10 µM. actives 0.052% (n = 350,000);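 active means mean inhibition across replicates of 30% or more, whatever share of single replicates reach that level; inconclusive means mean inhibition below 30% while every single replicate reaches 30%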
# Target sequence (P07237 whole entry, looked up): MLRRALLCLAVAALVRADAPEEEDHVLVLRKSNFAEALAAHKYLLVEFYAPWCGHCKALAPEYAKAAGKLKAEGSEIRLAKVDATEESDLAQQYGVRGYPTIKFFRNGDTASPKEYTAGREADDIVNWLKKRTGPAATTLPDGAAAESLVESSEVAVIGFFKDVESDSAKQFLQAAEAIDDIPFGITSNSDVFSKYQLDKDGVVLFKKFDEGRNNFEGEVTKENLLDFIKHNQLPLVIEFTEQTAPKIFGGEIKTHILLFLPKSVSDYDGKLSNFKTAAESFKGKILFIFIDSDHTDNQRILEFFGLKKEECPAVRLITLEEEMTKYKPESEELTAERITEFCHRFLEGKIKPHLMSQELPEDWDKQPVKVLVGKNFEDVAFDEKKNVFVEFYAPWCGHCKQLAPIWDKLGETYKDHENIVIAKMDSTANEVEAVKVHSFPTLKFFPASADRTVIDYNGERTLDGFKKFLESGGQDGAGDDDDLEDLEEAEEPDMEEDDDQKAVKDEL
# The depositor's hits bear a star; ? = inconclusive; / = no result shown.
SMILES,Rtt109 Vps75,SIRT5 inh,ERp5 block,DENV2 CPE rescue,PDI inh
C[C@@H]1CN([C@H](C)CO)C(=O)c2cccc(NC(=O)C3CC3)c2O[C@H]1CN(C)S(=O)(=O)c1ccccc1,/,-2,1,8,/
Cc1cc(N2CCN(C)CC2)nc2ccc(NC(=S)N3CCCCCC3)cc12,9,20*,4,5,5
C[C@@H]1CN([C@@H](C)CO)S(=O)(=O)c2ccc(C#CC3CCCC3)cc2O[C@@H]1CN(C)Cc1cccnc1,/,9,-4,-8,/
O=C(C[C@H]1CC[C@H]2[C@@H](COC[C@@H](O)CN2S(=O)(=O)c2cccc(Cl)c2)O1)NC1CCC1,/,-2,3,3,/
CCOC(=O)C[C@H]1c2cc(F)ccc2S(=O)(=O)N1c1ccccc1,-1,3,-5,-7,-5
Cc1ccc(S(=O)(=O)N(C)C[C@@H]2Oc3ccc(NS(=O)(=O)c4ccc(F)cc4)cc3C(=O)N([C@@H](C)CO)C[C@@H]2C)cc1,/,/,/,5,/
COc1ccc(S(=O)(=O)Nc2ccc3c(c2)C(=O)N([C@@H](C)CO)C[C@@H](C)[C@H](CN(C)Cc2ccc4c(c2)OCO4)OCCCC[C@@H](C)O3)cc1,/,4,-2,56*,/
O=C(O)c1ccc(S(=O)(=O)N(Cc2ccccc2)C2CCCCC2)cc1,-2,22*,7,-1,6
C[C@@H]1CN([C@@H](C)CO)C(=O)c2cc(NC(=O)C3CCCCC3)ccc2O[C@@H]1CN(C)Cc1ccc(-c2ccccc2)cc1,/,3,-1,1,/
Cc1cccc(S(=O)(=O)N(C)C[C@H]2OCc3cnnn3CCCC(=O)N([C@@H](C)CO)C[C@@H]2C)c1,/,-2,-6,-3,/
CCc1ccc(NC(=O)COc2ccc3c(c2)OCO3)cc1,2,-2,1,47*,-2
COc1ccc(NC(=O)Nc2ccc3c(c2)C(=O)N([C@@H](C)CO)C[C@@H](C)[C@@H](CN(C)C(=O)Nc2ccc(C(F)(F)F)cc2)O3)cc1,/,16*,-1,?,/
CC(C)(C)c1ccc(C(=O)Nc2ccc3c(c2)C(=O)NC3=O)cc1,-4,-9,-1,58*,-9
C[C@@H]1CN([C@H](C)CO)C(=O)Cc2cc(NC(=O)Nc3cccc4ccccc34)ccc2O[C@@H]1CN(C)C(=O)Nc1cccc2ccccc12,/,16*,52*,3,/
C[C@@H]1CN([C@@H](C)CO)C(=O)c2c(c3ccccc3n2C)-c2ccccc2CO[C@H]1CN(C)S(=O)(=O)c1ccc([N+](=O)[O-])cc1,/,-9,1,?,/
Cc1ccc(NC(=O)CCN2CCN(CCO)CC2)cc1Br,14,/,1,20*,/
COCCN1C(=O)c2ccccc2C1c1nnnn1-c1ccc2c(c1)OCCO2 (stereo not given),/,9,7,-8,/
COc1cccc(N2CC(C(=O)Nc3nnc(SCCC4OCCO4)s3)CC2=O)c1 (stereo not given),3,-1,7,93*,1
C[C@H](CO)N1C[C@H](C)[C@@H](CN(C)C(=O)Cc2ccccc2)OCCCC[C@H](C)Oc2ccc(NC(=O)c3ccccc3)cc2C1=O,/,-3,14,-2,/
C/C=C/c1ccc([C@@H]2[C@H](CO)N3CCCCN(C(=O)Nc4cc(F)ccc4F)C[C@@H]23)cc1,/,1,7,-34,/
CC(C)C(C(=O)Nc1cccnc1)N1C(=O)c2ccccc2C1=O (stereo not given),53*,/,/,/,-11
CCOc1ccc(Cl)cc1CNCCCSc1ncccn1,-6,7,5,4,-7
COc1ccc(NC(=O)Nc2ccc3c(c2)C(=O)N([C@@H](C)CO)C[C@@H](C)[C@H](CN(C)C(=O)Nc2ccc(F)cc2)O3)cc1,/,7,1,21*,/
O=C(C[C@@H]1CC[C@@H]2[C@H](COC[C@H](O)CN2Cc2ccccc2)O1)NCCc1ccccc1,/,0,1,-5,/
COc1ccc(CN(C)C[C@H]2Oc3ccc(NC(=O)Nc4ccc(C(F)(F)F)cc4)cc3C(=O)N([C@H](C)CO)C[C@H]2C)cc1,/,0,0,13,/
SMILES,Rtt109 Vps75,SIRT5 inh,ERp5 block,DENV2 CPE rescue,PDI inh
O=C(C[C@@H]1C[C@@H]2c3cc(NS(=O)(=O)c4ccc(F)cc4)ccc3O[C@@H]2[C@H](CO)O1)NCCc1ccccc1,/,-1,-2,58*,/
COCC(=O)N1CCC2CC1c1cc(Cl)ccc12 (stereo not given),7,22*,-12,15,10
CN(C)CCCNC(=O)[C@@H]1[C@@H](CO)[C@@H]2Cn3c(ccc(-c4cccc(C(=O)N(C)C)c4)c3=O)[C@H]1N2,/,-25,-2,-6,/
COc1c(Cl)cc(Br)c(OC)c1C(=O)NC(=O)Nc1nc(C)cc(C)n1,2,-2,-1,32*,11
CCN1C(=NCCN2CCOCC2)N[C@@H](c2ccccc2)C(C(=O)OC)=C1C,6,/,-9,-4,-7
C[C@H](CO)N1C[C@H](C)[C@@H](CN(C)C(=O)Nc2ccc(F)cc2)OCc2ccccc2-c2c(n(C)c3ccccc23)C1=O,/,15*,-1,-3,/
C[C@@H](NC(=O)[C@@H]1[C@@H](CO)[C@@H]2Cn3c(cccc3=O)[C@@H]2N1CC1CCCC1)c1ccccc1,/,2,1,156*,/
C[C@H]1CN([C@@H](C)CO)C(=O)c2cccc(NC(=O)C3CCCCC3)c2O[C@@H]1CN(C)C(=O)Nc1ccc(C(F)(F)F)cc1,/,-3,0,-6,/
O=C(O)C[C@H]1C[C@@H]2c3cc(NC(=O)Cc4ccncc4)ccc3O[C@@H]2[C@H](CO)O1,/,-4,-2,-18,/
Cc1ccc(S(=O)(=O)N(C)C[C@@H]2OCCCC[C@H](C)Oc3ccc(NS(=O)(=O)c4ccc(F)cc4)cc3C(=O)N([C@@H](C)CO)C[C@@H]2C)cc1,/,20*,2,2,/
Cc1cccc(OCCCN2CCC(C(O)(c3ccccc3)c3ccccc3)CC2)c1,/,0,13,34*,/
C[C@H](CO)N1C[C@H](C)[C@H](CN(C)Cc2ccc(C(=O)O)cc2)Oc2ccc(NS(=O)(=O)c3ccc(F)cc3)cc2CC1=O,/,2,-5,3,/
CC(=O)c1c(C)[nH]c(C(=O)NNC(=O)COc2cc(C)cc(C)c2)c1C,-13,-3,14,33*,0
CCNC(=O)C[C@@H]1CC[C@H]2[C@H](COc3ccc(NC(=O)C4CCOCC4)cc3C(=O)N2C)O1,/,-1,4,1,/
CC(=O)N1c2ccc(S(=O)(=O)NCCC(=O)NC3CCC(C)CC3)cc2CC1C (stereo not given),6,44*,-2,-5,-5
